Laboratory results from the supplement of paper PMC8371130.
Counter-ions that a name gives are not always drawn.

System: HL-1
Experiment: relative cell viability (CellTiter-Glo) vs DMSO control (% of DMSO control); higher = more viable cells
Method in brief: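 Viability of HL-1 mouse atrial cardiomyocytes was assessed by CellTiter-Glo luminescence and normalised to vehicle-treated control cells. Cells were plated in 384-well plates at 1000 cells per well with compounds at 40, 200, 1000 or 5000 nM in 0.01% DMSO, and one day later were placed at 1% O2 for 48 h, then reoxygenated for 24 h, or kept in normoxia for the same duration.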

[1] = oxygen condition: hypoxia 48 h (1% O2) + reoxygenation 24 h, 40 nM
[2] = oxygen condition: hypoxia 48 h (1% O2) + reoxygenation 24 h, 200 nM
[3] = oxygen condition: hypoxia 48 h (1% O2) + reoxygenation 24 h, 1000 nM
[4] = oxygen condition: hypoxia 48 h (1% O2) + reoxygenation 24 h, 5000 nM
[5] = oxygen condition: normoxia 72 h, 40 nM
[6] = oxygen condition: normoxia 72 h, 200 nM
[7] = oxygen condition: normoxia 72 h, 1000 nM
[8] = oxygen condition: normoxia 72 h, 5000 nM

SMILES | relative cell viability [1] | relative cell viability [2] | relative cell viability [3] | relative cell viability [4] | relative cell viability [5] | relative cell viability [6] | relative cell viability [7] | relative cell viability [8]
COc1ccccc1OCC(O)CN1CCN(CC(=O)Nc2c(C)cccc2C)CC1 (stereo not drawn) [Ranolazine dihydrochloride] | 88.7 | 89.7 | 86.8 | 108 | 98.5 | 97.1 | 98.8 | 110
C=CC[C@@H]1/C=C(\C)C[C@H](C)C[C@H](OC)[C@H]2O[C@@](O)(C(=O)C(=O)N3CCCC[C@H]3C(=O)O[C@H](/C(C)=C/[C@@H]3CC[C@@H](O)[C@H](OC)C3)[C@H](C)[C@@H](O)CC1=O)[C@H](C)C[C@@H]2OC | 102 | 105 | 102 | 101 | 109 | 106 | 106 | 105
Cc1c(O)c(=O)ccn1C [Deferiprone] | 108 | 102 | 102 | 112 | 100 | 102 | 107 | 111
CN(C)C/C=C/C(=O)Nc1cc2c(Nc3ccc(F)c(Cl)c3)ncnc2cc1O[C@H]1CCOC1 [Afatinib] | 102 | 107 | 85.9 | 64.7 | 102 | 102 | 72.5 | 17.6
OC(CNCC(O)C1CCc2cc(F)ccc2O1)C1CCc2cc(F)ccc2O1 (stereo not drawn) [Nebivolol] | 106 | 109 | 106 | 112 | 103 | 107 | 112 | 115
Cc1cccc(Nc2ccccc2C(=O)O)c1C [Mefenamic acid] | 96.6 | 93.4 | 102 | 113 | 100 | 105 | 111 | 110
CN1CCC[C@H]1c1cccnc1 [Nicotine Ditartrate] | 97.5 | 99.9 | 106 | 113 | 104 | 104 | 103 | 109
CC(=O)O[C@H]1CC[C@@]2(C)C(=CC[C@@H]3[C@@H]2CC[C@]2(C)C(c4cccnc4)=CC[C@@H]32)C1 [Abiraterone Acetate] | 104 | 103 | 101 | 117 | 97.2 | 99.2 | 102 | 115
O=C[C@H](O)[C@@H](O)[C@H](O)CO [Xylose] | 106 | 102 | 103 | 111 | 107 | 105 | 112 | 111
CO[C@H]1C[C@@H]2CC[C@@H](C)[C@@](O)(O2)C(=O)C(=O)N2CCCC[C@H]2C(=O)O[C@H]([C@H](C)C[C@@H]2CC[C@@H](OC(=O)C(C)(CO)CO)[C@H](OC)C2)CC(=O)[C@H](C)/C=C(\C)[C@@H](O)[C@@H](OC)C(=O)[C@H](C)C[C@H](C)/C=C/C=C/C=C/1C [Temsirolimus] | 70.7 | 67.6 | 74.2 | 61.7 | 60.2 | 67.5 | 81.1 | 44
NS(=O)(=O)c1cc(Cl)c(Cl)c(S(N)(=O)=O)c1 [Dichlorphenamide] | 109 | 106 | 103 | 115 | 105 | 102 | 103 | 109
O=P(O)(O)C(O)(Cc1cccnc1)P(=O)(O)O [Risedronic acid] | 94 | 101 | 96.4 | 71.4 | 99 | 108 | 105 | 107
CN1C2=CC(=O)/C(=N\NC(N)=O)C=C2CC1S(=O)(=O)O (stereo not drawn) [Carbazochrome sodium sulfonate] | 99 | 97 | 101 | 112 | 95 | 102 | 89.9 | 108
COc1ccc2[nH]c([S@@+]([O-])Cc3ncc(C)c(OC)c3C)nc2c1 [Esomeprazole sodium] | 94 | 93.2 | 106 | 106 | 94.1 | 96 | 100 | 114
CCOc1nc2cccc(C(=O)OC(C)OC(=O)OC3CCCCC3)c2n1Cc1ccc(-c2ccccc2-c2nn[nH]n2)cc1 (stereo not drawn) [Candesartan cilexetil] | 106 | 104 | 97.6 | 4.71 | 98 | 102 | 101 | 4.11
CC1=C(/C=C/C(C)=C/C=C/C(C)=C\C(=O)O)C(C)(C)CCC1 [Isotretinoin] | 103 | 102 | 105 | 111 | 116 | 104 | 107 | 112
CNCCCC12CCC(c3ccccc31)c1ccccc12 [Maprotiline hydrochloride] | 98.7 | 103 | 93.4 | 83.3 | 98.7 | 102 | 102 | 87.7
CN1CCN(CCCN2c3ccccc3Sc3ccc(Cl)cc32)CC1 [Prochlorperazine Dimaleate] | 114 | 111 | 106 | 113 | 98.7 | 99.3 | 102 | 105

SMILES | relative cell viability [1] | relative cell viability [2] | relative cell viability [3] | relative cell viability [4] | relative cell viability [5] | relative cell viability [6] | relative cell viability [7] | relative cell viability [8]
CNCC[C@@H](Oc1ccccc1C)c1ccccc1 [Atomoxetine HCl] | 102 | 104 | 108 | 108 | 100 | 102 | 103 | 119
COCCOC(=O)C1=C(C)NC(C)=C(C(=O)OC/C=C/c2ccccc2)C1c1cccc([N+](=O)[O-])c1 (stereo not drawn) [Cilnidipine] | 101 | 105 | 110 | 109 | 107 | 109 | 103 | 110
CC[C@@H]1/C=C(\C)C[C@H](C)C[C@H](OC)[C@H]2O[C@@](O)(C(=O)C(=O)N3CCCC[C@H]3C(=O)O[C@H](/C(C)=C/[C@@H]3CC[C@H](Cl)[C@H](OC)C3)[C@H](C)[C@@H](O)CC1=O)[C@H](C)C[C@@H]2OC [Pimecrolimus] | 98.7 | 93.8 | 101 | 104 | 96.8 | 99.1 | 94.7 | 106
C#Cc1cccc(Nc2ncnc3cc(OCCOC)c(OCCOC)cc23)c1 [Erlotinib HCl] | 114 | 107 | 105 | 124 | 112 | 123 | 112 | 113
COc1ccccc1OCC(O)COC(N)=O (stereo not drawn) [Methocarbamol] | 104 | 107 | 108 | 119 | 101 | 112 | 106 | 114
CS(=O)(=O)CCNCc1ccc(-c2ccc3ncnc(Nc4ccc(OCc5cccc(F)c5)c(Cl)c4)c3c2)o1 [Lapatinib] | 101 | 97.4 | 99.7 | 104 | 93.2 | 96.8 | 94 | 102
CCCc1nn(C)c2c(=O)[nH]c(-c3cc(S(=O)(=O)N4CCN(C)CC4)ccc3OCC)nc12 [Sildenafil citrate] | 99.7 | 102 | 105 | 104 | 107 | 103 | 101 | 109
COc1cc2ncnc(Nc3ccc(F)c(Cl)c3)c2cc1OCCCN1CCOCC1 [Gefitinib] | 106 | 114 | 122 | 100 | 101 | 112 | 99.4 | 100
CN1CC(=O)N2[C@H](c3ccc4c(c3)OCO4)c3[nH]c4ccccc4c3C[C@@H]2C1=O [Tadalafil] | 106 | 105 | 116 | 112 | 106 | 112 | 110 | 121
CC[C@@]1(O)C(=O)OCc2c1cc1n(c2=O)Cc2cc3c(CN(C)C)c(O)ccc3nc2-1 [Topotecan HCl] | 58.6 | 37.4 | 19.8 | 9.1 | 52.3 | 30.9 | 15.1 | 6.41
CCOC(=O)[C@H](CCc1ccccc1)N[C@@H](C)C(=O)N1[C@H](C(=O)O)C[C@@H]2CCC[C@@H]21 [Ramipril] | 100 | 115 | 113 | 123 | 112 | 105 | 117 | 116
CCOC(=O)C1=C[C@@H](OC(CC)CC)[C@H](NC(C)=O)[C@@H](N)C1 [Oseltamivir phosphate] | 94.9 | 99.4 | 99.5 | 111 | 103 | 101 | 105 | 111
C[C@H](N[C@@H](CCc1ccccc1)C(=O)O)C(=O)N1CCC[C@H]1C(=O)O [Enalaprilat dihydrate] | 104 | 106 | 102 | 110 | 104 | 99 | 107 | 109
CN(CCOc1ccc(CC2SC(=O)NC2=O)cc1)c1ccccn1 (stereo not drawn) [Rosiglitazone HCl] | 107 | 93.8 | 101 | 109 | 100 | 93.8 | 104 | 107
O=C(O)c1ccc(-n2nc(-c3ccccc3O)nc2-c2ccccc2O)cc1 [Deferasirox] | 93.2 | 100 | 99.7 | 88.1 | 97 | 104 | 94.3 | 42.9
CCOC(=O)c1ncn2c1CN(C)C(=O)c1cc(F)ccc1-2 [Flumazenil] | 104 | 107 | 100 | 115 | 107 | 98.5 | 104 | 106
O=C(O)c1cccnc1 [Niacin] | 107 | 107 | 98 | 109 | 110 | 111 | 106 | 93.9
CN1CCC(=C2c3ccccc3C=Cc3ccccc32)CC1 [Cyproheptadine HCl] | 97.1 | 95.8 | 102 | 110 | 100 | 98.1 | 102 | 118
